Screening data deposited in PubChem BioAssay by several laboratories.
FBA Mtb inh: Mtb fructose-bisphosphate aldolase inhibition; AID 588726; inhibition, % at 1 µM; hit rate 2.3% among 360,000; purified M. tuberculosis FBA, fluorescence read-out; in the data active means inhibition above about 27%;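 further: 0% = vehicle and 100% = reference inhibitor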
Target sequence (P9WQA3 whole entry, looked up): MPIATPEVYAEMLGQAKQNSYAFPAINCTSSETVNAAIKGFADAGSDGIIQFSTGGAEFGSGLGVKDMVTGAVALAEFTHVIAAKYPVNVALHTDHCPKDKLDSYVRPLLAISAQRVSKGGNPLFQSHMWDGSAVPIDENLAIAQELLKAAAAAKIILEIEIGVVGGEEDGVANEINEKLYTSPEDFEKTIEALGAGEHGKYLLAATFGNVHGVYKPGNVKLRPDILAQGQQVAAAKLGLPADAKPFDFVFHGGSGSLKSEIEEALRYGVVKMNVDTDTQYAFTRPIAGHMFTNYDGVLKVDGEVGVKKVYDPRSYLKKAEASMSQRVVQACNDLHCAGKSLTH
RecA splice inh: Mtb RecA intein splicing inhibition; P9WHJ3; cell-free RecA intein splicing, fluorescence; inhibition, % (test concentration not listed); hit rate 0.75% among 290,000; AID 2221; in the data active means inhibition above about 30%;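 further: 0% = vehicle wells and 100% = reference inhibitor control wells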
Rv3671c inh: inhibits the M. tuberculosis serine protease Rv3671c. hit rate 0.048% among 320,000. inhibition, % at 5.96 µM. P9WHR9; in the data active means inhibition above about 38%;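 further: extracellular domain of Rv3671c used as enzyme; 0% = enzyme with DMSO and 100% = no enzyme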
Mtb bLac sens: beta-lactam sensitization of Mtb H37Rv; M. tuberculosis H37Rv growth with meropenem, percent inhibition; inhibition, % at 25 µM; hit rate 0.27% among 330,000; AID 434955; call rule not given here;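 further: growth measured after seven days incubation then overnight dye step; 0% = bacteria only wells and 100% = bacteria with antibiotic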
Mtb UGM inh: Mtb UDP-galactopyranose mutase inhibition | P9WIQ1 | purified UGM, fluorescence polarization probe displacement | inhibition, % at 10 µM | hit rate 0.06% among 320,000 | AID 504406; in the data active means inhibition above about 10%, passing the limit was not always enough
GDH-TPI counter: GDH-TPI coupled enzyme inhibition counter-screen. GDH-TPI coupled enzyme counterscreen, NADH absorbance. inhibition, % at 4.8 µM. hit rate 1.2% among 360,000. AID 588335; in the data active means inhibition above about 30%;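 further: 0% = DMSO wells and 100% = wells lacking the enzyme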
An asterisk follows results filed as active; i = inactive; ? = inconclusive; / = no result given; + = active, no number. Compounds with a hit are over-represented: about 4% of the library has one in this group of screens.

SMILES | FBA Mtb inh | RecA splice inh | Rv3671c inh | Mtb bLac sens | Mtb UGM inh | GDH-TPI counter
Nc1c(C(=O)OCC2CCCO2)c2nc3ccccc3nc2n1Cc1cccs1 (stereo unspecified) | 163* | 16 | -30 | -5 | 3 | 22
CC(=O)Nc1cccc(-c2nc3ccccc3s2)c1 | 6 | 0 | -4 | 5 | 1 | -1
COc1ccc(CC(=O)OCC(=O)NCc2ccc3c(c2)OCO3)cc1OC | -1 | / | 0 | -3 | -1 | 3
CCOc1cc(/C=N/Nc2nn3cnnc3c3ccccc23)ccc1O | -1 | -5 | 4 | -4 | -1 | 32*
COc1ccc(CCn2c(=N)c(C(=O)NCC3CCCO3)cc3c(=O)n4ccccc4nc32)cc1 (stereo unspecified) | 9 | -2 | 9 | 8 | 0 | 12
CCCCc1cc(=O)oc2c(C)c(OCC(=O)NCC3CCC(C(=O)O)CC3)ccc12 (stereo unspecified) | 21 | / | 4 | -5 | -1 | 15
Cc1ccc(S(=O)(=O)N2CCN(Cc3ccco3)CC2)c(C)c1 | 0 | -6 | 1 | -11 | 1 | 7
CCN1CCCC1CNC(=O)Cn1nc(C)n2c(cc3cc(F)ccc32)c1=O (stereo unspecified) | 13 | -1 | 3 | -9 | 1 | 8
CCS(=O)(=O)C1=NN2C(=N)/C(=C\c3ccc(OC(=O)c4ccco4)c(Br)c3)C(=O)N=C2S1 | / | 11 | -5 | 4 | -6 | /
Cc1nc(N2CCN(C(=O)c3ccc(Cl)cc3)CC2)c(C#N)c2c1COC(C)(C)C2 | 38* | 2 | -3 | 10 | -2 | 13
Cc1ccc(S(=O)(=O)Nc2nc3ccccc3nc2NCC2CCCO2)cc1C (stereo unspecified) | 19 | 4 | 10 | -3 | -1 | 33*
O=C(O)c1cc(S(=O)(=O)N2CC3CC3C2C(=O)O)c(Cl)cc1Cl (stereo unspecified) | -2 | 1 | 1 | 8 | 1 | -9
CN=C(NC1CCCCC1)c1ccc([N+](=O)[O-])cc1 | 1 | 0 | -2 | -17 | -1 | 9
CCc1[nH]nc2c1C(c1cccc(OC(=O)N3CCOCC3)c1)C(C#N)=C(N)O2 (stereo unspecified) | -4 | 69* | -3 | 11 | 4 | -2
COc1ccc(Cl)cc1S(=O)(=O)N1CCCC(C(=O)NCc2ccccn2)C1 (stereo unspecified) | -2 | 1 | -6 | -7 | -1 | 5
CCOc1cc(/C=C2/C(=N)N3N=C(CC)SC3=NC2=O)ccc1OC(=O)c1ccco1 | -1 | 21 | -2 | 75 | -3 | 12
CC(CCc1ccccc1)NC(=O)CNC(=O)c1ccccc1Br (stereo unspecified) | 0 | 0 | 2 | 1 | -1 | -4
CN1CCN(CC(=O)N2N=C(c3cccs3)CC2c2ccco2)CC1 (stereo unspecified) | 2 | 1 | 1 | 4 | 0 | 5
Cc1cc(OCC(=O)O)c2c3c(c(=O)oc2c1)CCCC3 | 185* | -3 | 1 | -4 | 3 | 6
COc1cc(/C=C(\CC(=O)O)c2nc3ccccc3s2)cc(OC)c1O | 7 | -23 | 7 | 4 | 0 | 39*
N#Cc1c(N)nc2c(c1-c1ccc3c(c1)OCO3)CCc1ccccc1-2 | 31* | -3 | 2 | 71 | -1 | 0
CCOC(=O)Cc1csc(NC(=O)/C=C/c2ccco2)n1 | -3 | 0 | -5 | -8 | 2 | 75*
COC(=O)Nc1nnc(/C=C/c2ccccc2)s1 | + | -7 | 0 | 2 | 0 | 24
Cc1cccc2c1-c1sc(C(=O)Nc3ccccc3N3CCN(C)CC3)cc1CO2 | 8 | 0 | -3 | 100 | 0 | 15
CCCCNC(=O)c1cn(CC)c2cc(N3CCN(C)CC3)c(F)cc2c1=O | 22 | / | -6 | -1 | -4 | 9
SMILES | FBA Mtb inh | RecA splice inh | Rv3671c inh | Mtb bLac sens | Mtb UGM inh | GDH-TPI counter
Cc1noc(C)c1NC(=O)Nc1ccc2c(c1)C(=O)N([C@H](C)CO)C[C@H](C)[C@@H](CN(C)S(=O)(=O)c1ccc(Cl)cc1)OCCCC[C@@H](C)O2 | 2 | / | / | / | / | 8
COCCNC(=O)C1CCCN(C(=O)C2(c3ccc(Cl)cc3)CCCC2)CC1 (stereo unspecified) | 3 | / | / | / | / | 12
CCOCCC(=O)Nc1ccc2c(c1)c(=O)n(C)n2CC=C(C)C | + | / | / | / | / | 12
CCC1CCCCN1CCCNC(=O)CN1C(=O)COc2ccccc21 (stereo unspecified) | 0 | -1 | -9 | 4 | -1 | 0
Fc1ccc(N2N=C(c3cccs3)CC2c2ccccc2)cc1 (stereo unspecified) | 26 | -75 | 7 | 10 | 1 | 6
COCCN(C(=O)COC(=O)c1c(NC(C)=O)sc(C)c1C)c1c(N)n(Cc2ccccc2)c(=O)[nH]c1=O | -1 | -1 | 0 | -7 | 0 | 4
Cc1ccc(S(=O)(=O)c2c(C)cc(C)[nH]c2=O)c(C)c1 | 4 | -1 | 8 | 1 | 0 | 11
CC(=O)Nc1cc(-c2ccc(C(=O)N3CCOCC3)cc2)cn2c(-c3ccc(F)c(Cl)c3)cnc12 | -1 | / | / | / | / | 4
CSc1ccc(/C=C(/NC(=O)c2ccccc2)C(=O)NCCN2CCOCC2)cc1 | -1 | -2 | -1 | -16 | 1 | 24
CC(C)(C)[C@H](NC(=O)c1ccc(N)c(Cl)c1)C(=O)N1CCC[C@H]1C(=O)N[C@H](C#N)CC(=O)O | 1 | / | / | / | / | 6
C/C(=N/NC(N)=S)c1cc2ccc(O)cc2oc1=O | 129* | i | -3 | -5 | -1 | -4
CC1(C)CC(=O)c2sc(NS(C)(=O)=O)nc2C1 | 0 | -5 | 1 | -12 | 3 | 35*
CCOC(=O)c1nc2sc3c(c2c(=O)[nH]1)CCCC3 | 181* | -6 | -4 | 10 | 0 | 22
CN(C)c1ccc(C(=O)c2ccc(N(C)C)cc2)cc1 | 2 | 0 | 2 | ? | 3 | 40*
COCCn1c(N)c(C(=O)NCC2CCCO2)c2nc3ccccc3nc21 (stereo unspecified) | + | i | -191 | -6 | 0 | 17
CC1=CC(C#N)(C#N)C(C#N)(C#N)C(c2ccccc2)N1 (stereo unspecified) | / | 8 | 43* | 0 | -2 | /
C[C@@H]1C(c2cccc(Cl)c2)=NN(c2ccc(Br)cc2)[C@H]1C(=O)N1CCOC1=O | 56* | / | / | / | / | 16
COc1cccc(-c2c[nH]c(=O)[nH]c2=O)c1 | 3 | 2 | 3 | 2 | 0 | 2
OC[C@@H]1CN(Cc2ccc3c(c2)OCO3)C[C@H](n2cnc3c(NCc4ccc(F)cc4)ncnc32)O1 | 0 | / | / | / | / | 11
CCOc1ccc2[nH]c(=O)c(=O)[nH]c2c1 | 3 | / | 3 | -2 | 1 | 35*
O=C1CC(N2CCOCC2)C(=O)N1c1cccc(Cl)c1 (stereo unspecified) | -1 | -4 | 1 | 2 | -1 | 1
COc1cccc(Nc2nc(Nc3ccc(Cl)c(C(=O)O)c3)nc(C)c2[N+](=O)[O-])c1 | 1 | / | -62 | -3 | 2 | 18
CNC(=O)COC(=O)c1ccc(-c2nc3ccccc3s2)s1 | 19 | -4 | 4 | 99 | 0 | 57*
CC1(Oc2cccc(F)c2)CCN(Cc2ccc3ccccc3c2)C1 (stereo unspecified) | 1 | / | / | / | / | 11
